Sampled rows, rich in hits. Any-hit rate of the full collection: about 14%.
HCMV inh: inhibitors of human cytomegalovirus | 4.5% of 410,000 active | HFF cells, HCMV-luciferase reporter, 72 h; stronger effect = lower value | activity change, negative = inhibition, % at 57.5 µM; in the data active = activity change below about -60%; inconclusive = no clear call, values can overlap the other calls; inactive = above about -39%
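Two-dose cell screen: HFF monolayers treated with compounds and infected with luciferase-expressing HCMV at 1 PFU/cell, 72 h at 37C, then lysed for luciferase measurement.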
Pf growth 96h: inhibits malaria parasite growth, 96 h; P. falciparum luciferase reporter growth, 96 h; Potency, µM (doses to about 28.7 µM), inactives show at the highest dose activity change, negative = inhibition, most hits filed as inhibitors; 6.9% of 320,000 active; AID 504834; also: potency is read from the fitted curve at half-maximal effect
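Luminescence readout: decreased luciferase signal marks inhibited growth of reporter-expressing P. falciparum in infected red cells (2% hematocrit, 0.05% parasitemia final), exposed to compound two generations (96 h, 37 C, 5% CO2).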
Pf growth 48h: inhibits P. falciparum growth in the first generation, 48 h. P. falciparum luciferase growth in erythrocytes, 48 h. Potency, µM (titrated, usually from 28.7 µM), for inactives: at the highest dose activity change, negative = inhibition, most hits filed as inhibitors. 5.9% of 310,000 active; also: potency is read from the fitted curve at half-maximal effect
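In quantitative HTS format, infected erythrocytes bearing luciferase-reporter parasites were treated for a single generation at 37 C. Luminescence after adding detection reagent served as the growth measure.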
MARV entry inh: inhibitors of Marburg virus binding or cell entry | Marburg virus pseudotyped entry inhibition, cell reporter | Potency, µM (titrated, usually from 37.8 µM), for the others: at the top dose activity change, negative = inhibition, usual class: inhibitors | 1.8% of 300,000 active; calls by dose curve; tested in HEK293 cells; also: potency is read from the fitted curve at half-maximal effect
HCV inhibitor: HCV inhibition; Huh7.5.1 HCVcc-Cre infection, luciferase reporter, 44 h; Potency, µM (series often up to 41.8 µM), inactives show at the highest dose activity change, negative = inhibition, actives largely listed as inhibitors; 3.4% of 340,000 active; also: potency is read from the fitted curve at half-maximal effect
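Cells seeded at 1,000/well and cultured 4 h, then compounds added followed by HCVcc-Cre virus (~0.5 moi). After 44 h further culture, luciferase substrate was added, plates held 15 min at room temperature, and luminescence read for 15 sec.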
Lassa entry inh: inhibitors of Lassa virus binding or cell entry; Lassa virus pseudotype entry inhibition, cell reporter; Potency, µM (titrated, usually from 37.9 µM), for inactives: at the top dose activity change, negative = inhibition, hits mostly inhibitors; 1.2% of 300,000 active; AID 540256; calls by dose curve; tested in HEK293 cells; also: potency is read from the fitted curve at half-maximal effect; nearly all actives have a fitted effect of over 50% in size
* = called active by the depositor; ? = inconclusive; / = no result given; [ ] = remark or other dose. Unless noted, calls follow the shape of the dose curve; as a rule, active = well fitted inhibition curve with a large enough effect; inconclusive = small, poorly fitted or top-dose-only effect, or another doubt; inactive = no such curve, though single readings can be large or run the other way. % is scaled to controls: 0 for no effect and ±100 for the full control effect.

SMILES	HCMV inh	Pf growth 96h	Pf growth 48h	MARV entry inh	HCV inhibitor	Lassa entry inh
Cc1cccc2nc(-c3cccnc3)c(Nc3ccc(C(C)C)cc3)n12	-83*	/	/	?	/	?
Cc1cc(C)n2cc(CSc3nnnn3-c3ccc(Cl)cc3)nc2n1	-24	31%	-4%	-3%	8%	3%
CN(c1ccccc1C(=O)Nc1ccc(S(=O)(=O)N2CCOCC2)cc1)S(C)(=O)=O	-2	23%	0%	?	3%	0%
Cc1cccc(/C=C2\CCC(=C3SCCCS3)C2=O)c1	?	81%	166%	?	-28%	?
COc1ccc(CCNC(=O)CNC(=O)Cn2cnc3sc(C)c(C)c3c2=O)cc1OC	-14	?	1%	6%[46.1 µM]	-1%	-4%[46.1 µM]
CCCCN1C(=O)C(CC(=O)NCCCN(C)C)CC(C(=O)N2CCCCCC2)=C1C (stereo not drawn)	15	/	/	/	/	/
OC1CN=C2CCCc3c2n(c2ccc(Cl)cc32)C1 (stereo not drawn)	15	/	?	-6%	-26%	1%
O=C(CSCc1cnn(-c2ccccc2)c1-n1cccc1)Nc1ccc(F)cc1F	?	/	/	-7%[46.1 µM]	/	16%[46.1 µM]
COc1cccc(NC(=O)Nc2ccc3snnc3c2)c1	-23	/	/	?	/	23%[46.1 µM]
O=C(CSc1nc(Nc2ccccc2)nc(N2CCOCC2)n1)Nc1ccc([N+](=O)[O-])cc1	102	/	12µM*	?	11µM*	-25%
CC(C)Oc1ccc(S(=O)(=O)N2CCOCC2)cc1NC(=O)C1COc2ccccc2O1 (stereo not drawn)	-16	12µM*	12µM*	/	?	/
CCOc1ccccc1-c1nnc(SCC(=O)NC2(C#N)CCCC2)o1	-17	9.3µM*	?	/	-28%	/
CCn1c(SCC(=O)Nc2ccccc2)nc2c1c(=O)n(C)c(=O)n2C	41	12µM*	12%	-21%	-9%	-3%
CCCn1c(NC(=O)c2ccc(Br)cc2)nc2ccccc21	65	2.9µM*	/	-9%	20%	1%
CC(=O)c1ccc(N2CCN(C(=O)c3ccc(Cn4c(=O)[nH]c5ccccc5c4=O)cc3)CC2)cc1	14	/	/	/	/	-2%[46.1 µM]
COc1cccc(-n2nnc3c(=O)n(Cc4c(F)cccc4Cl)cnc32)c1	-29	9.3µM*	8%	0%	6%	-21%
CCc1ccc(OC)c(-c2csc(N)n2)c1	-38	12µM*	19%	19%[46.1 µM]	?	4%
C[C@@H]1CNC(=O)c2c(C(=O)Nc3ccc(CNC(=O)OC(C)(C)C)cc3)ncn21	-66*	/	/	/	/	/
CCCn1c(-c2cccc(F)c2)nc2c1c(=O)[nH]c(=O)n2Cc1ccccc1	-13	-29%	-4%	-23%[46.1 µM]	4%	?
Cc1ccc(-c2cnc(N)n2C)cc1C	8	4.7µM*	?	14%	?	21%
CCOC(=O)C1=C(COC(=O)C(CC)c2ccccc2)NC(=O)NC1C (stereo not drawn)	-26	11%	3%	/	2%	/
O=C(CS(=O)(=O)c1cccc2nsnc12)N1CCN(c2cccc(C(F)(F)F)c2)CC1	-4	/	/	/	/	4%[46.1 µM]
CCOC(=O)c1c(C)[nH]c(C(=O)NNC(=O)c2ccccc2F)c1C	97	/	/	-24%	?	?
C#CCOCCOCCOCCNc1nc(N2CCN(C(=O)[C@H]([C@@H](C)CC)n3cc(CCCN=C(N)N)nn3)CC2)nc(N2CCN(C(=O)[C@H]([C@@H](C)CC)n3cc(CCCN=C(N)N)nn3)CC2)n1	/	0.93µM*	?	39%	10%[8.37 µM]	0%
O=C(CSc1nc2ccc(Cl)cc2[nH]1)NC1CCCc2ccccc21 (stereo not drawn)	-74*	?	17%	?	?	-25%[46.1 µM]
N/C(=N\OC(=O)c1ccc2ccccc2c1)c1ccccn1	-83*	60%	-19%	?	6%	?
O=C(COc1ccc(F)cc1)Nc1nnc(SCc2cc(=O)n3ccccc3n2)s1	-7	/	/	/	/	1%[46.1 µM]
Cc1cccc(CN2C(=O)c3ccccc3Sc3ccc(C(=O)NC4CCCCC4)cc32)c1	10	/	/	/	/	0%[46.1 µM]
